# From the supplement of paper PMC10338343
# ± gives the standard deviation. In all, about 8,200 sequences were measured (“pre-steady-state target cleavage rate”: median about 0.024, highest 2% from about 1.3 on). The full list was thinned out, with the highest values kept by preference.
# Test system: MIWI (PIWIL1) piRISC loaded with L1MC piRNA (30 nt)
# Experiment: pre-steady-state target cleavage rate (min^-1); MIWI and MILI are mouse PIWI proteins and EfPiwi is from a freshwater sponge; tags in brackets are library labels; higher = faster piRNA-guided slicing of the target
# Details: guide: L1MC piRNA 5'p-UAACUAAAUACUAUGCAAGCUGUAGGUCCU
# Description: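 Cleave-'n-Seq: a library of target RNAs (target site embedded in constant flanks, ACAGCATTCCGCGTTAGTGATATCCG... 5' flank; DNA-blocked outside the site) at 0.1 nM was incubated with 1 nM active mouse MILI or MIWI piRISC (synthetic 5'-monophosphorylated piRNA guide) with or without 500 nM mouse GTSF1 at 33 °C for 1 min to 16 h. Uncleaved targets were sequenced and normalised to non-target controls, and the pooled three trials were fitted to a burst-and-steady-state model to give the pre-steady-state cleavage rate (min^-1; k3 is constrained to at most 1e-4). Sequence is the target site only; target names encode pairing extent (gX:gY) and contiguous / 1-mismatch / 2-mismatch / bulge geometry. Fits with R² ≤ 0 are excluded.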
# [1] = auxiliary factor: 500 nM mouse GTSF1
# [2] = auxiliary factor: none (no GTSF1)
Sequence,pre-steady-state target cleavage rate [1],pre-steady-state target cleavage rate [2]
UCGACCUUCAGCUUCCAUAGUAUUUAGUUA,0.0473 ± 0.011,0.00293 ± 0.0014
AGGACCUAGAGCUUGCAUAGUAAUUAGUUA,0.747 ± 0.047,0.0277 ± 0.0076
UGGACCUACCAGCUUGCAUAGUAUUUAGUUA,1.25 ± 0.1,0.0599 ± 0.013
UCCUGGAUGUCCUUGCAUAGUAUUUAGUCA,0.0473 ± 0.011,0.00568 ± 0.0021
UCCUGGUACAGCUUACAUAGUAUUUAGUUA,0.749 ± 0.056,0.0246 ± 0.0048
UCCUGGAUGUGCUUGCAUACUAUUUAGUUA,0.0877 ± 0.01,0.0191 ± 0.0037
UCCUGGAUGUCGAACGUAUGAUUUUAGUUA,< 0.0001,–
AGGACCUACAGCUUGCGAUAGUAUUUAGUUA,0.108 ± 0.026,–
UGCACCUACAGCUUGGAUAGUAUUUAGUUA,1.18 ± 0.065,0.05 ± 0.008
AGGAGCUACAGCUAGCAUAGUAUUUAGUUA,1.28 ± 0.076,0.0359 ± 0.0079
UCCUGGACCAGCUUGCAUAGUAUUUAGUUA,0.915 ± 0.048,0.0367 ± 0.0074
UCCUGGUACAGCUUGGUUAGUAUUUAGUAA,0.412 ± 0.079,0.0101 ± 0.0031
UCCUGCUACAGUCUUGCAUAGUAUUUAGUUA,0.643 ± 0.033,0.0274 ± 0.005
UGCUGCUACAGCUUGCAUAGUAUUUAGUUA,1.55 ± 0.058,0.0595 ± 0.011
UCGUCCUACAGCUUGGAUAGUAUUUAGUUA,1.56 ± 0.048,0.0586 ± 0.0084
UGGACCUACAGCUUGCAUAGUUAUUACAAA,0.0207 ± 0.0062,–
UCCUGGAUGAGCUUGCUUAGUAUAUAGUUA,0.0747 ± 0.013,0.0101 ± 0.0035
UCCUCCUACUGCUUGCAUAGUAUUUAGAUA,0.185 ± 0.024,0.0115 ± 0.002
UCCUCCCUACAGCUUGCAUAGUAUUUAGUUA,1.09 ± 0.038,0.075 ± 0.016
UGGACGUACAGCUUGCAUAGUAUUAAGUUA,0.721 ± 0.069,0.0383 ± 0.0073

Sequence,pre-steady-state target cleavage rate [1],pre-steady-state target cleavage rate [2]
UGGACCUACUGCUUGCUUAGUAUUUAGUUA,1.4 ± 0.081,0.0402 ± 0.0083
UCCACUCUACAGCUUGCAUAGUAUUUAGUUA,0.884 ± 0.029,0.0688 ± 0.012
UCCUGGUACACCUUGCAUAGUAUUUAGUAA,0.334 ± 0.078,0.0104 ± 0.0044
UGGACCUACAGCAUGCAUAGUAUUUAGAAA,0.5 ± 0.061,0.00651 ± 0.0026
AAGGACCUACAGCUUGCAUAGUAUUUAGUUA,1.29 ± 0.071,0.0755 ± 0.014
UCCUCGUACAGCUUGCAUAGUAUUUAGUUA,1.46 ± 0.043,0.0602 ± 0.01
UCCUGGUACAGCUACCAUAGUAUUUAGUUA,0.366 ± 0.05,–
UGGACCUACAGCUUGCAUGGUAUUUAGUUA,1.38 ± 0.079,0.0478 ± 0.01
UCCUCCACAGCUUGCAUAGUAUUUAGUUA,0.736 ± 0.027,0.0534 ± 0.011
UCCUGGUUCAGCUUGGAUAGUAUUUAGUUA,0.791 ± 0.063,0.0603 ± 0.014
UCCUGGAUGUGCUUGCAUAGUAUAAAGUAA,0.00523 ± 0.0043,–
UCCUGCUACAGCUUGCAAAGUAUUUAGUUA,0.619 ± 0.037,0.03 ± 0.0055
UCGACCUACAGCUUGCAUAGUAUUUAGUUG [g2:g28:cont:t1G],0.569 ± 0.04,0.0703 ± 0.013
UCGACCUACAGCUUGCAUAGUAUUUAGUUUA,1.27 ± 0.058,0.0631 ± 0.0099
UGGACCUUACAGCUUGCAUAGUAUUUAGUUA,1.58 ± 0.095,0.0853 ± 0.016
UCGACCUACAGCUUCGAUAGUAUUUAGUUA,0.911 ± 0.058,0.00251 ± 0.0018
UCGACCUACAGCUUGCAUACAAUUUAGUUA,0.0219 ± 0.0076,0.00334 ± 0.0025
AGGACACUACAGCUUGCAUAGUAUUUAGUUA,1.13 ± 0.083,0.0749 ± 0.011
UCCUCCUACAGCUUGCAUAGUAUUUAGUUU [g2:g26:cont:t1U],1.29 ± 0.04,0.0826 ± 0.02
AGGUGGUACAGCUUGCAUAGUAUUUAGUAA,0.645 ± 0.065,0.04 ± 0.0068

Sequence,pre-steady-state target cleavage rate [1],pre-steady-state target cleavage rate [2]
UCCUGGAAGAGCUUGCAUAGUAUUUUGUUA,0.704 ± 0.076,0.0231 ± 0.0062
UCCUGGAUGAGCUUGCUUAGAAUUUAGUUA,0.0359 ± 0.0063,0.00574 ± 0.0024
UCCUCCUACAGCUUGCUAGUAUUUAGUUA,0.0615 ± 0.017,–
UCGACCAACAGCUUGCAUAGUAAUUAGUUA,0.972 ± 0.041,0.0305 ± 0.0074
AGGACCUACUGCUUCCAUAGUAUUUAGUUA,0.069 ± 0.011,0.00657 ± 0.0012
UCCUCCUACAGCUUGGAUAGUAUUUAGUUA,1.44 ± 0.045,0.0511 ± 0.0092
UCCACCUAGAGCUUGCAUAGUAUUUAGAUA,0.178 ± 0.032,0.00955 ± 0.0025
UCCCCCUACAGCUUGCAUAGUAUUUAGUUA,1.28 ± 0.039,0.0819 ± 0.014
UGGACCUACAGCUUGAUAGUAUUUAGUUA,1.03 ± 0.096,0.0103 ± 0.003
UGGACGUACAGCUUGCAAAGUAUUUAGUUA,1.3 ± 0.045,0.0558 ± 0.0096
UCGACCUACAGCUUGGAUAGUAUUUAGUAA,0.859 ± 0.043,0.0299 ± 0.0054
AGGACGAACAGCUUGCAUAGUAUUUAGUUA,1.27 ± 0.045,0.084 ± 0.016
UGGACCUACAGCUUGCAAAGUAUAUAGUUA,0.895 ± 0.057,0.0204 ± 0.0062
UCCUGGUACAGCUUGCAUAGUAAUUAGAUA,0.209 ± 0.042,0.00778 ± 0.0021
UCCUGGAUGUCCUUGCAGAGUAUUUAGUUA,–,0.00314 ± 0.002
UCGACCUACAGCUUGUCAUAGUAUUUAGUUA,0.742 ± 0.083,0.00458 ± 0.0029
AGGACCUACAGCUUGCAUAGUAUUUUGUUA,0.949 ± 0.064,0.0718 ± 0.016
AGGACCUACAGCUUGGAUAGUAUUUACUUA,0.478 ± 0.054,0.0287 ± 0.0043
UCCUGCUUCAGCAUGCAUAGUAUUUAGUUA,1.32 ± 0.078,0.0171 ± 0.0036
UCGACCUACAGCUUGCUUAGUAUUUUCAAA,0.329 ± 0.048,–
